The text below walks through data of PubChem BioAssay.

What is called inhibition is the relative decrease from the control value, in per cent.

Molecules are shown by their SMILES. Where “and” joins values, the source holds several entries; their conditions need not be identical. Equal values may be shown once. Calls of active or inactive are those of the source. Unless noted, no rule for the calls is given here.

Test system in the first experiment: not listed separately
Nature of the experiment: kinase inhibitors against Plasmodium liver-stage infection, cell-based, known kinase inhibitor set, luminescence, hepatoma host viability (AID 624392).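 Also: infected cells incubated roughly two days before readout.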 The conditions noted are these: Plasmodium liver stage in hepatoma cells, luciferase luminescence, concentration not given here; liver cell % of control: measured here: host liver cell viability; parasite % of control: stronger effect = lower value.
For `NS(=O)(=O)c1ccc(-c2ccc(C=C3NC(=S)NC3=O)o2)cc1`, the parasite % of control is 100% (inactive) and the liver cell % of control is 98.7%.

As to `Cc1c[nH]c(C=C2C(=O)Nc3ccccc32)c1CCC(=O)O`, the liver cell % of control is 85.5% and 92.1% and 99.1%; the parasite % of control is 58.7% (inactive) and 47.8% (inactive) and 49.4% (inactive).

As to `Cn1c(C2=C(c3c4n(c5ccccc35)CCC(CN)C4)C(=O)NC2=O)cc2ccccc21` (stereo not given), the parasite % of control was 3.36% (inactive) and 70.7% (inactive) and 90.3% (inactive); the liver cell % of control was 41.8% and 77.6% and 88.8%.

On to `C=CC(=O)Nc1cccc(Oc2ccnc3[nH]ccc23)c1`, for which the liver cell % of control came out at 102% and the parasite % of control was 56.9% (inactive).

For the compound `CN(c1ccc(OC(F)(F)F)cc1)c1cc(-c2cccc(C(N)=O)c2)ncn1`, the liver cell % of control was 99.1% and the parasite % of control is 107% (inactive).

For the compound `CCN1CCN(Cc2ccc(NC(=O)c3ccc(C)c(NC(=O)c4c[nH]c5cc(C(F)(F)F)ccc5c4=O)c3)cc2C(F)(F)F)CC1`, the parasite % of control was 4.19% (active) and the liver cell % of control turned out to be 45.6%.

As for `C=CC(=O)Nc1ccc(Nc2ccnc(Nc3ccc(N4CCN(C)CC4)cc3)n2)cc1`, the liver cell % of control stood at 105% and the parasite % of control was 124% (inactive).

On to `CS(=O)(=O)Nc1ccc(-c2cc(C=C3SC(N)=NC3=O)c[nH]c2=O)cc1`, for which the liver cell % of control is 97.7% and the parasite % of control was 127% (inactive).

With `C=CC(=O)Nc1cccc(CN2C(=O)N(c3cc(OC)cc(OC)c3)Cc3cnc(NCCCCN(CC)CC)nc32)c1`, the parasite % of control was 70.3% (active) and the liver cell % of control worked out at 102%.

Take `CCN1CCN(Cc2ccc(NC(=O)c3cc(NC(=O)c4cncc(-c5ccc(C#N)cc5)c4)cc(OC)c3)cc2C(F)(F)F)CC1`: the parasite % of control was 95.5% (inactive) and the liver cell % of control was 77.4%.

Consider `NS(=O)(=O)c1ccc(-c2ccc(C=C3C(=O)Nc4ccccc43)o2)cc1`, for which the liver cell % of control was found to be 99.7% and the parasite % of control is 90.6% (inactive).

Regarding `CCN1CCN(Cc2ccc(NC(=O)c3ccc(C)c(C=Cc4cnc(Nc5cc(N6CCNCC6)nc(C)n5)cn4)c3)cc2C(F)(F)F)CC1`, the liver cell % of control was determined as 96.8% and the parasite % of control was 369% (inactive).

As for `O=C(Nc1ccc(-c2csc(Nc3ccc(Cl)cc3)n2)cc1)c1cccc(C(F)(F)F)c1`, the liver cell % of control came to 104% and the parasite % of control was 88% (inactive).

Regarding `O=C(Nc1ccc(-c2csc(Nc3cccc(C(F)(F)F)c3)n2)cc1)c1cccc(C(F)(F)F)c1`, the liver cell % of control came out at 101% and the parasite % of control is 45.1% (inactive).

Turning to `OCCCNc1nccc(-c2cc(Nc3cccc(Cl)c3)ncn2)n1`, the parasite % of control was 176% (inactive) and the liver cell % of control amounted to 81.8%.

As to `COc1cc(N2CCC(O)CC2)ccc1Nc1nnc(Cl)c(Nc2ccccc2S(C)(=O)=O)n1`, the liver cell % of control was 86.2% and the parasite % of control was 80.5% (inactive).

On to `COc1cc(NC(=O)c2nccn2C)cc(C(=O)Nc2cccc(C(F)(F)F)c2)c1`, for which the parasite % of control was 84.5% (inactive) and the liver cell % of control came out at 91.3%.

As for `COc1cc(NC(=O)c2ccno2)cc(C(=O)Nc2cccc(C(F)(F)F)c2)c1`, the parasite % of control was 70% (inactive) and the liver cell % of control worked out at 96.7%.

With `COc1ccc(CNc2nc(NCc3ccc(OC)cc3)c3[nH]cnc3n2)cc1`, the liver cell % of control was 92.9% and the parasite % of control is 590% (inactive).

On to `CCN1CCN(Cc2ccc(NC(=O)c3cc(NC(=O)c4ccno4)cc(OC)c3)cc2C(F)(F)F)CC1`, for which the liver cell % of control is 99.7% and the parasite % of control is 75.7% (inactive).

With `CC(C)n1cnc2c(N(Cc3ccccc3)c3cccc(Cl)c3)nc(N(CCN(C)C)Cc3ccccc3)nc21`, the liver cell % of control was determined as 82.6% and the parasite % of control was 9.42% (active).

As to `C=CC(=O)N1CCCC(Nc2nc(Nc3ccc(N(C)C(=O)CC)cc3C)nc3nc[nH]c23)C1` (stereo not given), the liver cell % of control was 105% and the parasite % of control is 93.2% (inactive).

`C=CC(=O)Nc1cccc(N2C(=O)N(c3c(Cl)c(OC)cc(OC)c3Cl)Cc3cnc(NCCCCN(CC)CC)nc32)c1`: the parasite % of control was 107% (inactive) and the liver cell % of control was 104%.

A further experiment has as its system Hepatitis C virus NS3 helicase. Nature of the experiment: HCV NS3 helicase inhibitors, primary screen, biochemical, fluorescence polarization, LOPAC1280 library (AID 687035; in the data active = inhibition above about 37%). Conditions: Purified HCV NS3 helicase, Cy5-dT15 ssDNA binding fluorescence polarization; stronger effect = higher value; concentration not given here. (Fluorescence polarisation rises when a labelled molecule tumbles more slowly, as on binding a larger partner.)
As for `CCOC(=O)N1CCN(/[N+]([O-])=N\Oc2ccc([N+](=O)[O-])cc2[N+](=O)[O-])CC1`, the inhibition was -3% (inactive).

In the case of `Cc1ccc2nc(CN(CCN(Cc3nc4ccc(C)cc4[nH]3)Cc3nc4ccc(C)cc4[nH]3)Cc3nc4ccc(C)cc4[nH]3)[nH]c2c1`, the inhibition is 0% (inactive).

`CC(C)ON([C@@H](C(=O)NO)C(C)C)S(=O)(=O)c1ccc(-c2ccccc2)cc1`: the inhibition was -1% (inactive).

`Fc1cccc(/C=N\N=C/c2cccc(F)c2)c1`: the inhibition is -2% (inactive).

Turning to `CN(C)c1nc2c(Br)c(Br)c(Br)c(Br)c2[nH]1`, the inhibition was 1% (inactive).

In the case of `O=C1CN(/N=C\c2ccc(-c3ccc([N+](=O)[O-])cc3)o2)C(=O)N1`, the inhibition was -3% (inactive).

Consider `C=CCc1cccc(/C=N\NC(=O)CN2CCN(Cc3ccccc3)CC2)c1O`, for which the inhibition was 1% (inactive).

In the case of `CO/N=C(/C(=O)N[C@@H]1C(=O)N2C(C(=O)O)=C(CSc3nc(=O)c(O)nn3C)CSC12)c1csc(N)n1` (stereo not given in full), the inhibition was -2% (inactive).

As for `COCCCC/C(=N/OCCN)c1ccc(C(F)(F)F)cc1`, the inhibition was -1% (inactive).

For `CC(=O)N[C@H]1[C@H]([C@H](O)[C@H](O)CO)OC(C(=O)O)=C[C@@H]1O`, the inhibition is 2% (inactive).

Regarding `CC(=O)/C(C)=N\O`, the inhibition is -1% (inactive).

Consider `Nc1ncnc2c1c(I)cn2[C@@H]1C[C@H](N)[C@@H](O)[C@H]1O`, for which the inhibition is -1% (inactive).

Test system in the next experiment: not listed separately
The experiment can be described thus: Cy5 fluorescence quenching or enhancement artefacts, artefact control for HCV NS3 helicase inhibitor project, biochemical, LOPAC1280 (AID 687037). The conditions noted are these: Cy5-DNA-NS3h complex fluorescence interference counterscreen. On the technique in general: A counterscreen serves to expose hits that act by an unwanted route or on another target.
Regarding `CCOC(=O)N1CCN(/[N+]([O-])=N\Oc2ccc([N+](=O)[O-])cc2[N+](=O)[O-])CC1`, the fluorescence ratio (interference) is 1.1 (inactive).

On to `Cc1ccc2nc(CN(CCN(Cc3nc4ccc(C)cc4[nH]3)Cc3nc4ccc(C)cc4[nH]3)Cc3nc4ccc(C)cc4[nH]3)[nH]c2c1`, for which the fluorescence ratio (interference) was 1 (inactive).

As for `CC(C)ON([C@@H](C(=O)NO)C(C)C)S(=O)(=O)c1ccc(-c2ccccc2)cc1`, the fluorescence ratio (interference) is 0.9 (inactive).

On to `Fc1cccc(/C=N\N=C/c2cccc(F)c2)c1`, for which the fluorescence ratio (interference) is 1 (inactive).

Regarding `CN(C)c1nc2c(Br)c(Br)c(Br)c(Br)c2[nH]1`, the fluorescence ratio (interference) was 1 (inactive).

On to `O=C1CN(/N=C\c2ccc(-c3ccc([N+](=O)[O-])cc3)o2)C(=O)N1`, for which the fluorescence ratio (interference) is 1 (inactive).

`C=CCc1cccc(/C=N\NC(=O)CN2CCN(Cc3ccccc3)CC2)c1O`: the fluorescence ratio (interference) is 0.9 (inactive).

As to `CO/N=C(/C(=O)N[C@@H]1C(=O)N2C(C(=O)O)=C(CSc3nc(=O)c(O)nn3C)CSC12)c1csc(N)n1` (stereo not given in full), the fluorescence ratio (interference) was 1 (inactive).

`COCCCC/C(=N/OCCN)c1ccc(C(F)(F)F)cc1`: the fluorescence ratio (interference) was 1 (inactive).

In the case of `CC(=O)N[C@H]1[C@H]([C@H](O)[C@H](O)CO)OC(C(=O)O)=C[C@@H]1O`, the fluorescence ratio (interference) is 1 (inactive).

On to `CC(=O)/C(C)=N\O`, for which the fluorescence ratio (interference) was 1.1 (inactive).

`Nc1ncnc2c1c(I)cn2[C@@H]1C[C@H](N)[C@@H](O)[C@H]1O`: the fluorescence ratio (interference) is 0.9 (inactive).
